Data on 40 molecules can be found in PubChem BioAssay AID720526 (National Center for Advancing Translational Sciences (NCATS), 2013).

Records with an inconclusive call do not appear. A number with no mark means an inactive call. Activity calls are given as the source filed them. Calls come from the whole dose curve; as a rule, active = well fitted activation curve with a large enough effect; inconclusive = small, poorly fitted or top-dose-only effect; inactive = no such curve, though single readings can be large or run the other way.
Potency is the fitted concentration of half-maximal effect.

This assay can be described thus: qHTS Assay for NPC1 Promoter Activators: Hit Validation Using Renila Luciferase Read-Out for NPC1. For activity change, positive = activation: % of control where 0% means no effect. As to conditions: Huh7 NPC1 promoter-luciferase reporter, luminescence, 24 h; series mostly up to 76.9 µM; activity change, positive = activation: at the top concentration. From the text:
Niemann Pick Type C (NPC) is a rare neurodegenerative lipidosis that is characterized by lipid storage in the endosomal/lysosomal system. Treatment modalities for this devastating disease are currently non-existent due to the severe obstacles associated with accessing the central nervous system with proteins or genes. The majority of mutations causing NPC disease are missense mutations that are distributed throughout the length of the NPC1 protein, with the most prevalent being the I1061T allele. Although NPC1 mutant proteins may be functional, they are typically trapped in the ER due to misfolding. […] We have developed and optimized a cell based renilla luciferase reporter assay in 1536 well format for the identification of up-regulators of the mutant Rab9 promoter. This assay presents data on the validation of hits from the primary screen, which used a firefly luciferase read-out. NIH Chemical Genomics Center [NCGC] NIH Molecular Libraries Probe Production centers Network [MLPCN] MLPCN Grant: MH089375 Assay Submitter (PI): Yiannis A. Ioannou
Huh7 cells stably expressing NPC promoter-luciferase will be seeded at 1,500 cells/well in 5 uL in 1,536-well white opaque plates with 23 nL/well of compound in DMSO solution. The assay plates will be incubated at 37 deg C for 24 hours, after which 3 uL/well BriteLite plus luciferase detection reagent mixture (Perkin Elmer) will be added. Luminescence signal will be measured in a ViewLux plate reader (Perkin Elmer) after a 10 minute incubation at the room temperature.
Consider `CC(=O)Nc1nnc(SCC(=O)NCCOc2ccccc2)s1`, for which the “activity change, positive = activation” value was 3.94%.

Regarding `O=C(COC(=O)c1ccc(-c2nnc(-c3ccccc3)o2)cc1)c1ccccc1`, the “activity change, positive = activation” value was -10.3%.

Consider `COC(=O)c1sccc1NC(=S)OC`, for which the “activity change, positive = activation” value was 5.09%.

On to `OCCC1CN(Cc2nc3ccccc3s2)CCN1C1CCCC1` (stereo not given), for which the “activity change, positive = activation” value is -7.98%.

For `COc1ccc(NC(=O)CCCN2C(=O)C(c3ccccc3)Oc3cccnc32)cc1OC` (stereo not given), the “activity change, positive = activation” value was -18.8%.

Take `Cc1ccc(NC(=O)c2ncc(Cl)c(Cl)c2Cl)cc1C`: the “activity change, positive = activation” value is -39.1%.

Turning to `Cc1ccc(NC(=O)c2cccc(N3C(=O)CCC3=O)c2)nc1`, the “activity change, positive = activation” value was -4.36%.

Turning to `COc1ccc(-c2csc(Nc3ncccn3)n2)cc1C`, the “activity change, positive = activation” value is 5.9%.

For the molecule `COC(=O)Nc1nc2ccc(Br)cc2s1`, the “activity change, positive = activation” value was 17.5%.

For the molecule `O=C(N/N=C/c1ccc(-c2ccc(Br)cc2)o1)c1ccc2c(c1)OCO2`, the “activity change, positive = activation” value was 12.9%.

`CCCc1cc(C(=O)Nc2ccccc2SC)no1`: the “activity change, positive = activation” value was -2.99%.

As for `Cc1ccc(C(=O)Nc2ccc(N3CCN(C)CC3)nc2)cc1`, the “activity change, positive = activation” value was -9.22%.

Consider `Cc1ccc(C(=O)c2cn[nH]c2-c2ccccc2O)cc1`, for which the “activity change, positive = activation” value is -17.1%.

With `O=C(C1COc2ccccc2O1)N1CCN(S(=O)(=O)c2ccccc2)CC1` (stereo not given), the “activity change, positive = activation” value is -1.33%.

Take `O=C(c1cccc(Oc2ccc([N+](=O)[O-])cc2)c1)N1CCOCC1`: the “activity change, positive = activation” value is -24.6%.

For `FC(F)(F)c1ccc(Nc2nnnc3ccccc23)cc1`, the “activity change, positive = activation” value was -69%.

Take `CCCOP(=O)(c1ccc(N(C)C)cc1)C(O)c1cccnc1` (stereo not given): the “activity change, positive = activation” value is 5.33%.

As to `COCC1CCN(C(=O)c2ccc3oc(Cc4ccccc4)nc3c2)C1` (stereo not given), the “activity change, positive = activation” value was -18.2%.

Consider `Cc1ccc(CNC(=O)Nc2ccc(C)cc2)cc1`, for which the “activity change, positive = activation” value was -6.85%.

Consider `COc1cccc(CNC(=O)CN(c2cc(C)cc(C)c2)S(=O)(=O)c2c(C)noc2C)c1`, for which the “activity change, positive = activation” value is 7.09%.

For the molecule `CCOC(=O)c1ccccc1NC(=O)CSc1nnc(Cc2cccn2C)n1-c1ccc(F)cc1`, the Potency was 46.3 µM (active).

In the case of `CC(C)(C)C(=O)NC(=S)Nc1ccccc1F`, the “activity change, positive = activation” value is -37%.

With `CC1CCCN(S(=O)(=O)c2ccc(C(=O)Nc3nnc(-c4ccncc4)o3)cc2)C1` (stereo not given), the “activity change, positive = activation” value was -61.4%.

For the molecule `CCCCCCOc1ccc(OC(=O)c2cccnc2)cc1`, the Potency was 1.84 µM (active).

As for `Cc1nc(SCC(=O)NC(=O)NC(C)(C)C)nc(C)c1C`, the “activity change, positive = activation” value is -0.535%.

Regarding `O=C(NC(=S)Nc1ccc(CN2CCCCC2)cc1)c1cc2ccccc2o1`, the “activity change, positive = activation” value is -40.3%.

`COCCNC(=O)Cn1nc(-c2ccccc2)c2ccccc2c1=O`: the “activity change, positive = activation” value was 1.18%.

Consider `CC(=O)NC(=S)Nc1ccc2oc(-c3cc(F)c(F)cc3Cl)nc2c1`, for which the “activity change, positive = activation” value is 4.45%.

As to `O=S(=O)(c1cccs1)N1CCN(c2ncccn2)CC1`, the “activity change, positive = activation” value is -0.337%.

For `Nc1c(N(CCO)C(=O)/C=C/c2ccco2)c(=O)[nH]c(=O)n1Cc1ccccc1`, the “activity change, positive = activation” value is 13.3%.

As for `COc1ccc(NC(=O)Nc2ccc(Cc3ccncc3)cc2)cc1OC`, the “activity change, positive = activation” value was -56.6%.

`COc1ccc(-n2c(N)c(C(=O)NCc3ccco3)sc2=S)cc1`: the “activity change, positive = activation” value is 0.357%.

On to `O=C(Nc1ccc(-c2nc3cccnc3s2)cc1)c1ccc(Cl)nc1`, for which the “activity change, positive = activation” value is 1.87%.

As for `COC(=O)c1ccccc1NC(=O)c1ccc(-c2ccc(Br)cc2)o1`, the “activity change, positive = activation” value is -9.22%.

As to `CCOC(=O)C1(Cc2cccc(Cl)c2)CCCN(C(=O)CCSC)C1` (stereo not given), the “activity change, positive = activation” value was -3%.

With `Cn1c(SCc2ccccc2)nnc1-c1cnccn1`, the “activity change, positive = activation” value was -19.9%.

`COc1ccccc1N(C(=O)c1snc(C(N)=O)c1N)C(C(=O)NC1CCCCC1)c1cccc(OC)c1OC` (stereo not given): the Potency is 11.6 µM (active).

As to `C=CCn1c(C)nnc1SCC(=O)Nc1nccs1`, the “activity change, positive = activation” value was 6.19%.

With `CC1CCCN(C(=S)Nc2ccc(Nc3ccccc3)cc2)C1` (stereo not given), the “activity change, positive = activation” value was 2%.

For the molecule `COc1cccc(NC(=O)CN2C(=O)CSc3ccc(S(=O)(=O)N4CCC(C)CC4)cc32)c1`, the “activity change, positive = activation” value was -64%.
